The source of these data is PubChem BioAssay (NCATS).

Experiment [1] has as its target Lysosomal acid glucosylceramidase (Homo sapiens) (UniProt P04062). As to the kind of experiment: Glucocerebrosidase-p2 (AID 348; in the data active = potency below about 10 µM; note: potency is the fitted concentration of half-maximal effect). Conditions: purified GBA, blue fluorogenic substrate, 40 min. The method in brief:
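Compounds titrated from 0.6 nM upwards against 0.2 nM enzyme in pH 5.9 citric acid/KH2PO4, taurocholate, tween-20; blue fluorogenic substrate 80 uM, 40 min room temperature, stopped and read Ex 365/Em 440 for AC50.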

Experiment [2] can be described thus: AP1 Signaling Pathway (AID 357).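 Note: ME-180 reporter cells stimulated with EGF at its EC50 level; % is set by controls: 0 for no effect and ±100 for the full control effect.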 Conditions: ME-180 AP-1-bla reporter, EGF-induced, beta-lactamase ratio, 5 h; at 7.69 µM (top of the series) unless noted. The method in brief: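 In this screen, ME-180 cells in Opti-MEM with 0.5% dialyzed FBS received EC50 EGF and compound titrations for 5 h. AP-1 reporter beta-lactamase was detected via CCF4 ratio, giving AC50 for positive and negative modulators.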

A short description of experiment [3]: NFAT Signaling Pathway (AID 444).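 Note: carbachol stimulus at about its EC50 of 1 µM final; % is set by controls: 0 for no effect and ±100 for the full control effect.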 Conditions: Jurkat NFAT-bla M1, carbachol, beta-lactamase ratio, 5 h; at 7.69 µM (top of the series) unless noted. The essentials: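 Read-out: CCF4 FRET ratio (460 nm/530 nm) after 1 h RT dye loading, used for %activity and AC50 from titration series. Cells: Jurkat NFAT-β-lactamase/M1 line, treated with compound plus 1 uM carbachol for 5 h, 37 °C.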

A short description of experiment [4]: Stat Signaling Pathway (AID 446).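 Note: ME-180 cervical cancer cells given 40 pM IL-6 alongside compound; SIE-controlled beta-lactamase reporter measured as 460/530 nm FRET emission ratio; % is set by controls: 0 for no effect and ±100 for the full control effect.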 Conditions: ME-180 SIE beta-lactamase reporter, IL-6 stimulated, 5 h; at 7.69 µM (top of the series) unless noted. The method in brief: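 ME-180 cells carrying a SIE-driven beta-lactamase reporter are stimulated with 40 pM IL-6 for 5 h at 37C in the presence of compound. The 460/530 nm FRET substrate ratio is read after 2.5 h at RT. Data are normalised to 300 pM IL-6 and to 125 nM JAK inhibitor controls.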

In experiment [5] the target is Glucocorticoid receptor (Homo sapiens) (UniProt P04150). As to the kind of experiment: GR-GFP Redistribution (AID 450;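 active = compounds whose dose series gives a full or clear partial fitted curve of increased nuclear translocation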; note: potency is the fitted concentration of half-maximal effect). Conditions: U2OS GR-GFP nuclear translocation, laser cytometry, 2 h.
Sequence of Glucocorticoid receptor (Homo sapiens) (P04150 whole entry, looked up): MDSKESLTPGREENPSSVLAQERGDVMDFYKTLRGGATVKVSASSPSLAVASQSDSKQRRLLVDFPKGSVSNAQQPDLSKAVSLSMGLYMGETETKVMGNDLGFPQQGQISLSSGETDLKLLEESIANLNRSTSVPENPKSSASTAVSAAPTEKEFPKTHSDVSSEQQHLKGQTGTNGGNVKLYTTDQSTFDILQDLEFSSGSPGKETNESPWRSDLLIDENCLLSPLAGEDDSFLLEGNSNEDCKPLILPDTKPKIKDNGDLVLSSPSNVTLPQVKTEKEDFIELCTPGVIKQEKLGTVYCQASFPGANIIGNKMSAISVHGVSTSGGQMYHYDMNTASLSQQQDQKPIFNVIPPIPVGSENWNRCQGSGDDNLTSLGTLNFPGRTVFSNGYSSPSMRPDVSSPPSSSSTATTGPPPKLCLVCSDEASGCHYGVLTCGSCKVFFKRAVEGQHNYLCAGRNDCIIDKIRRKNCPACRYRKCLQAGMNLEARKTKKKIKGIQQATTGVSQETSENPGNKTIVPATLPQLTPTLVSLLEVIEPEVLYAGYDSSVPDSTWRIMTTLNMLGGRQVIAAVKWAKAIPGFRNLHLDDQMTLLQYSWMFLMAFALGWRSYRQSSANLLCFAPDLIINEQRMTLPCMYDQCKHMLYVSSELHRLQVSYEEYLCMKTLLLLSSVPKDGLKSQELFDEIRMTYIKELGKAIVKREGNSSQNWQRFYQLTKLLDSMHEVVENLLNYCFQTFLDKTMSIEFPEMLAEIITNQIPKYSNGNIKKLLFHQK
Experiment [6] shares this target. Briefly: GR-EFC Redistribution (AID 451; calls by dose curve; note: potency is the fitted concentration of half-maximal effect). Conditions: CHO-K1 GR-EFC translocation, beta-gal luminescence, 2 h. The essentials:
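Translocation of GR-ED fusion to nuclear EA restores b-gal, read by luminescence after 1 h room-temperature detection. Engineered CHO-K1 biosensor cells, 1,000/well, exposed 2 h at 37 C to titrations up to 46 uM final.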

In experiment [7] the target is Mitogen-activated protein kinase 10 (Mus musculus) (UniProt Q61831). Briefly: JNK3 AlphaScreen Assay (AID 530).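 Note: kinase came from lysate of stimulated human HepG2 cells; signal reports phosphorylation of biotinylated GST-cJun 1-79 at Ser73 with 10 µM ATP; % is set by controls: 0 for no effect and ±100 for the full control effect.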 The settings on record: JNK3 lysate, c-Jun phosphorylation; series mostly up to 57.1 µM. The essentials: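 Room-temperature AlphaScreen kinase assay; pre-activated HepG2 lysate as JNK3 source, biotin-GST-cJun(1-79) substrate, 10 uM ATP, compound 15 min preincubation.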
On the technique in general: Bead proximity is the source of the signal in Alpha formats.

Experiment [8] has as its target 3',5'-cyclic-AMP phosphodiesterase 4B (Homo sapiens) (UniProt Q07343). Briefly: qHTS Assay for Inhibitors of PDE-IV (AID 607; active = well fitted activation curve with a large enough effect in the main read-out, with a control signal flat, not every such curve was filed as active; note: % of control where 0% means no effect). Conditions: HEK293 ACTOne CNG channel cells, membrane potential fluorescence; series mostly up to 22.9 µM. The essentials:
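HEK293 ACTOne cells with CNG channel (1000/well), endogenous PDE4; membrane potential dye, compounds up to 22.9 uM final. Fluorescence Ex 535/Em 590; RO 20-1724 (100 uM final) as reference.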
In general terms: qHTS replaces the single test concentration by a dilution series.

A short description of experiment [9]: Confirmation and Secondary Assay for Modulators of Hemoglobin Beta Chain Splicing at IVS2 654 locus (AID 910; active = well fitted curve in the direction sought with a large enough effect; an effect the other way counts as inactive or inconclusive;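 note: HeLa cells stably carrying EGFP split by mutant beta-globin IVS2-654 intron; per-well total GFP intensity by laser scanning cytometry after 2-day treatment; % of control where 0% means no effect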). The settings on record: HeLa EGFP-654 splicing reporter, GFP fluorescence, 48 h; series mostly up to 38.3 µM. The method in brief:
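Readout: per-well total peak green fluorescence (488 nm ex, 500–520 nm em) from objects 5–250 µm, reflecting correct splicing of an EGFP-654 reporter. Compounds were applied for 2 days at 37 °C to overnight-plated HeLa EGFP-654 cells; controls were DMSO and 500 nM IVS2-654 PNA.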

Experiment [10] in a line: Confirmation and Secondary Assay for Modulators of Hemoglobin Beta Chain Splicing at IVS2 705 locus (AID 930; active = well fitted curve in the direction sought with a large enough effect; an effect the other way counts as inactive or inconclusive;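 note: HeLa cells stably expressing the EGFP-705 splicing reporter; % of control where 0% means no effect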). Conditions: HeLa EGFP-705 splicing reporter, GFP fluorescence, 48 h; series mostly up to 38.3 µM. The essentials: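 Splice-correction reporter: EGFP cDNA split by beta-globin intron 2 bearing the 705 mutation, stably in HeLa. Compound incubation 2 days, 37C; fluorescent objects 5-250 µm summed per well.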

A short description of experiment [11]: qHTS Assay for Lipid Storage Modulators (AID 1519; calls by dose curve). Conditions: Drosophila S3 cells, BODIPY lipid droplet/cell ratio, laser cytometry, cells loaded with oleic acid; for activity change, negative = inhibition: at 57.5 µM (top of the series). The method in brief:
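Cells seeded at 5,000 per well were treated with compounds over a concentration series and loaded with oleic acid (400 uM, as added). Lipid droplet fluorescence (488 nm excitation, 500-530 nm channel) was read by laser-scanning cytometry and normalized to 20 uM Triacsin C.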

Experiment [12] has as its target Ubiquitin carboxyl-terminal hydrolase 1 (Homo sapiens) (UniProt O94782). Briefly: Inhibitors of USP1/UAF1: Pilot qHTS (AID 504865; active = well fitted curve in the direction sought with a large enough effect; an effect the other way counts as inactive or inconclusive;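 note: rhodamine fluorescence freed from ubiquitin-rhodamine substrate followed over time; top concentration of the series differs between compounds; % is set by controls: 0 for no effect and ±100 for the full control effect; nearly all actives have a fitted effect of over 35% in size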). The settings on record: purified USP1/UAF1, Ub-rhodamine cleavage fluorescence; series mostly up to 54.9 µM. The method in brief:
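Enzyme-free wells gave the negative control, while test wells held 1nM USP1/UAF1 preincubated with compound for 15 min at room temperature. Ub-Rho at 150nM final started the reaction, and fluorescence at 480/540 nm was recorded kinetically.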

For experiment [13], the target named is Cytochrome P450 1A2 (Homo sapiens) (UniProt P05177). Briefly: p450-cyp1a2 (AID 410; calls by dose curve; note: potency is the fitted concentration of half-maximal effect;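 for activity change, negative = inhibition: -100% = full effect of reference inhibitor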). The settings on record: recombinant CYP1A2, luciferin-ME demethylation, luminescence; series mostly up to 57 µM. The essentials: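 Human CYP1A2 (20nM) demethylated Luciferin-ME at its Km (100uM) in 100mM KPO4. After 10 min compound preincubation, NADPH regeneration ran the reaction 60 min at room temperature. Luciferin was read by luminescence, normalized to 57 uM furafylline.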
Sequence of Cytochrome P450 1A2 (Homo sapiens) (P05177 whole entry, looked up): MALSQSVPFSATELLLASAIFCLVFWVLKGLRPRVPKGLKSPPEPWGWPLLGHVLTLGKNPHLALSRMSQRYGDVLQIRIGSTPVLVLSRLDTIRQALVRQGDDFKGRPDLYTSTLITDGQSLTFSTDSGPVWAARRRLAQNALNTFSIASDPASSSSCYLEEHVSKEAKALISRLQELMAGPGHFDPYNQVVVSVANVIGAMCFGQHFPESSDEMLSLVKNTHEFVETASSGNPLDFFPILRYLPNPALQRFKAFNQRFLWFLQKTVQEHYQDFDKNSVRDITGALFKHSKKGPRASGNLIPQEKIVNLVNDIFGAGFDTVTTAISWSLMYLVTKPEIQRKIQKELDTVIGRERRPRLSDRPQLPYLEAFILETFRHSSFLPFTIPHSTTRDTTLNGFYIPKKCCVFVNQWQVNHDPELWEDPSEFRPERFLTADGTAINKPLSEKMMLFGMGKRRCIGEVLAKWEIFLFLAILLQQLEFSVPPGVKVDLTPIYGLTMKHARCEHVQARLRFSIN

For experiment [14], the target named is Cytochrome P450 3A4 (Homo sapiens) (UniProt P08684). Briefly: qHTS Assay for Activators of Cytochrome P450 3A4 (AID 885; active = well fitted curve in the direction sought with a large enough effect; an effect the other way counts as inactive or inconclusive; note: nearly all actives have a fitted effect of over 65% in size). The settings on record: recombinant CYP3A4, Luciferin-PPXE luminescence, 60 min; series mostly up to 57.1 µM. The method in brief: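 Human CYP3A4 (20 nM) with Luciferin-PPXE at 25 uM (its KM) in 200 mM KPO4; 10 min compound preincubation, then NADPH regeneration and 60 min reaction at RT. Luciferin read by luminescence; normalized to 57 uM ketoconazole full inhibition.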
Sequence of Cytochrome P450 3A4 (Homo sapiens) (P08684 whole entry, looked up): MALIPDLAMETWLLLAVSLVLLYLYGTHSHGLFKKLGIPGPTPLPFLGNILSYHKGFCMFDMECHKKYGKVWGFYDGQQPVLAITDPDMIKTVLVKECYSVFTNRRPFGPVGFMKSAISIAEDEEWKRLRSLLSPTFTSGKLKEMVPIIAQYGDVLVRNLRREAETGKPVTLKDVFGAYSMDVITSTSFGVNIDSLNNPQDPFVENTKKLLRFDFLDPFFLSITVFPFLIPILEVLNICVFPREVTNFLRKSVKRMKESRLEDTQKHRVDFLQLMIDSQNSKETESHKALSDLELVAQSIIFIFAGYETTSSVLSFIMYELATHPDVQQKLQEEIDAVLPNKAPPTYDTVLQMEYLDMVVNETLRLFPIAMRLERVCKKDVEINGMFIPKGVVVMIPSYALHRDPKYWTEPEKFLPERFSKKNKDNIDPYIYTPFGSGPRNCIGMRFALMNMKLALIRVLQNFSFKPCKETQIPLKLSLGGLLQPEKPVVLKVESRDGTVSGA

Experiment [15] is described as follows: qHTS Assay for Identification of Small Molecule Agonists for Hypoxia Response Element Signaling Pathway (AID 914; active = well fitted activation curve with a large enough effect in the signal ratio, with a control signal flat, not every such curve was filed as active; the % refers to the signal ratio; note: % of control where 0% means no effect). The settings on record: ME-180 (cervical carcinoma) HRE-bla reporter, beta-lactamase ratio, CoCl2, 17 h; activation: stronger effect = higher value. The method in brief:
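Cells were plated overnight, pin-dosed with compound in a titration series, co-stimulated with EC50 CoCl2 and incubated 17 hours at 37 degrees Celsius. CCF4 substrate was then loaded, and AC50 values came from the 460nm/530nm ratio.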

Experiment [16] has as its target Cytochrome P450 2C19 (Homo sapiens) (UniProt P33261). As to the kind of experiment: qHTS Assay for Inhibitors and Substrates of Cytochrome P450 2C19 (AID 899; active = well fitted curve in the direction sought with a large enough effect; an effect the other way counts as inactive or inconclusive; note: % is set by controls: 0 for no effect and ±100 for the full control effect; nearly all actives have a fitted effect of over 60% in size). The settings on record: recombinant CYP2C19, luciferin-H EGE luminescence; series mostly up to 57.1 µM. The essentials:
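Reactions contain 5nM enzyme, 10uM Luciferin-H EGE (KM) and 50mM KPO4; compound preincubates 10 min at 37C, NADPH regeneration starts turnover for 60 min. Luminescence after detection reagent gives activity.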

Setting [17] is: measured here: cell count channel max response.
Setting [18] is: measured here: lipid channel max response.

Results filed as inconclusive are left out. Activity calls are given as the source filed them. Unless noted, calls come from the whole dose curve; as a rule, active = well fitted curve in either direction with a large enough effect (not every such curve was filed as active); inconclusive = small, poorly fitted or top-dose-only effect, or another doubt; inactive = flat fitted curve, though single readings scatter.

Sequence of 3',5'-cyclic-AMP phosphodiesterase 4B (Homo sapiens) (Q07343 whole entry, looked up): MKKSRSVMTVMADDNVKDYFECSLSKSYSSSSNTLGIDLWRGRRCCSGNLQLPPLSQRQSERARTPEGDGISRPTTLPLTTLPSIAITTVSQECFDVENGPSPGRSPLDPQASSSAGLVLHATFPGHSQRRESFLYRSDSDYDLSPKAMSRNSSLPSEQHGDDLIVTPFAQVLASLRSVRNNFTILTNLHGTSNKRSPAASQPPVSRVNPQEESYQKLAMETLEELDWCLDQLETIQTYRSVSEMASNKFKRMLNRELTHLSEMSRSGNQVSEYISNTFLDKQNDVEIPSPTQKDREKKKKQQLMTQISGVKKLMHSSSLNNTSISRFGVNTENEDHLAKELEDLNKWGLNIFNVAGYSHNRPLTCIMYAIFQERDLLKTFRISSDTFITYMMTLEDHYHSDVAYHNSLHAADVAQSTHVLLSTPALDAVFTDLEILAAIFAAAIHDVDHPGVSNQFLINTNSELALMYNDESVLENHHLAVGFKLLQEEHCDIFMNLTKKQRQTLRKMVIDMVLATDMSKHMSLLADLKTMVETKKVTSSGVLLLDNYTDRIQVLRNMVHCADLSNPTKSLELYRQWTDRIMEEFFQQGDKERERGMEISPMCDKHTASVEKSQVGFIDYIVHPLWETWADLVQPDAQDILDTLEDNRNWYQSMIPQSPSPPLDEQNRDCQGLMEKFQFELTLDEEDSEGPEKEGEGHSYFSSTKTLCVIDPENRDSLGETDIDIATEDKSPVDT
Sequence of Lysosomal acid glucosylceramidase (Homo sapiens) (P04062 whole entry, looked up): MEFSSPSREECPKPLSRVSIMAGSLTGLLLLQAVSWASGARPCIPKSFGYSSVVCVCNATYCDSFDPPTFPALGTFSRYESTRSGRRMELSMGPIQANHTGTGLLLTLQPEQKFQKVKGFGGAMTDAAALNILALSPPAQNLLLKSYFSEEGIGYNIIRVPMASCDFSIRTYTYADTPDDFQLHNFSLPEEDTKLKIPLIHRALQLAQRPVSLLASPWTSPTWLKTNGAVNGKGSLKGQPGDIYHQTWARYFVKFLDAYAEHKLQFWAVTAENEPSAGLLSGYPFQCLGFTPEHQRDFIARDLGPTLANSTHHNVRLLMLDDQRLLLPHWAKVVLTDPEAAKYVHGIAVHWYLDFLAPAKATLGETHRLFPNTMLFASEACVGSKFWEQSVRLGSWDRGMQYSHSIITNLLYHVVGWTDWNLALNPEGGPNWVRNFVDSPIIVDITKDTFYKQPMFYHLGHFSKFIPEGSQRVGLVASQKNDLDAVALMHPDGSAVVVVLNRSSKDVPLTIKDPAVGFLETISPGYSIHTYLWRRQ
Sequence of Ubiquitin carboxyl-terminal hydrolase 1 (Homo sapiens) (O94782 whole entry, looked up): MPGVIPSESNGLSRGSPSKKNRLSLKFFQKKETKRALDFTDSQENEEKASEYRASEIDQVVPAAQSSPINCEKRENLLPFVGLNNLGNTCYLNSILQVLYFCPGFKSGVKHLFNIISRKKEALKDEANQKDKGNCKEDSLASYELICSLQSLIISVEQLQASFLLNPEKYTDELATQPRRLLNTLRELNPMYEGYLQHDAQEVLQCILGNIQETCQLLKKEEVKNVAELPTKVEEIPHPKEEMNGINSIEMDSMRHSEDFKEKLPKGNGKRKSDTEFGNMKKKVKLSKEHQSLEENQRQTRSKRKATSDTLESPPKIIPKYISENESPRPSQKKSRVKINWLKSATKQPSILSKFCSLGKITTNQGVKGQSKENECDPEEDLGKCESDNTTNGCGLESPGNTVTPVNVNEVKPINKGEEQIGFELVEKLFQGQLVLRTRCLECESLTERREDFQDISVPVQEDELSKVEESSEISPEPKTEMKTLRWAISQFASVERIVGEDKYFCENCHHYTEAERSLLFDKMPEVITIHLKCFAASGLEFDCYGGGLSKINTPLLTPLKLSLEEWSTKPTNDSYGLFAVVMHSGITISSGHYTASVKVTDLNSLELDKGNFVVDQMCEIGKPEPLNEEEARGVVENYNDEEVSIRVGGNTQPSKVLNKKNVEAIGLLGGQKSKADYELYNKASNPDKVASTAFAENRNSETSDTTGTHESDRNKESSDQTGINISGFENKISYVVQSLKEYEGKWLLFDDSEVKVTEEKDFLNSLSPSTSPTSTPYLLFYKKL
Sequence of Cytochrome P450 2C19 (Homo sapiens) (P33261 whole entry, looked up): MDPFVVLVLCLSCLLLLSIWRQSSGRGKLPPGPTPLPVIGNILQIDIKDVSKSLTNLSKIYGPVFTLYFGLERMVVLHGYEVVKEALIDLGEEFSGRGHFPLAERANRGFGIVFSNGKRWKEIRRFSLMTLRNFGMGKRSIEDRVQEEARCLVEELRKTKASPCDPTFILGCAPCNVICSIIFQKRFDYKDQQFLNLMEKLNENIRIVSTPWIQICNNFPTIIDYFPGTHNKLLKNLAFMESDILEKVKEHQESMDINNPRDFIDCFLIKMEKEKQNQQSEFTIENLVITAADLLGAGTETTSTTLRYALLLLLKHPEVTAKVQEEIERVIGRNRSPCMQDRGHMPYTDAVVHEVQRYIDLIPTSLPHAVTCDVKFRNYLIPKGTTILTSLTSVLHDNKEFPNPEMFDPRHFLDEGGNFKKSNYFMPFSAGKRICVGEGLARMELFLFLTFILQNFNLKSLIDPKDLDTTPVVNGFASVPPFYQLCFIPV

Take `CN(C)Cc1ccccc1-c1ccc2ncnc(NC3CC3)c2c1`: the Potency in experiment [1] was > 11.4 µM (inactive); in [5] it was > 46 µM (inactive); in experiment [6] it was > 46 µM (inactive). Further, the activity change, negative = inhibition in experiment [2] was 24% (inactive); in experiment [3], -9.4% (inactive); in experiment [11], 9.69% (inactive). Besides, the activity, negative = inhibition in [4] is -14.6% (inactive). Moreover, the Potency entry in experiment [7], in [8], in [9] and in experiment [12] was “inactive” in each case. For the same compound, the outcome in experiment [10] was inactive. Besides, the max response in experiment [11] (setting [17]) is 12.6%; in experiment [11] (setting [18]) it was 24.1%.
Take `Cc1noc(C)c1-c1nccc(N2CCNCC2)n1`: the Potency was > 11.4 µM (inactive) in experiment [1], > 46 µM (inactive) in experiment [5] and > 46 µM (inactive) in experiment [6]. Moreover, the activity change, negative = inhibition in experiment [2] was 14.5% (inactive); in experiment [3], -5.44% (inactive); in experiment [11], 6.06% (inactive). In addition, the activity, negative = inhibition in [4] is -0.568% (inactive). In addition, the Potency entry in [7], in experiment [8], in [9] and in experiment [12] was “inactive” throughout. In experiment [10], the compound was called inactive. For the same compound, the max response in experiment [11] (setting [17]) turned out to be 6.93%; in experiment [11] (setting [18]), 14.7%.
In the case of `O=C(c1cc(C(F)(F)F)cc(C(F)(F)F)c1)N1CCC2(CC1)CN(Cc1ccccc1)C2`, the Potency in experiment [1] was > 11.4 µM (inactive); in experiment [6], > 46 µM (inactive). The activity change, negative = inhibition was -4.34% (inactive) in [2] and 1.87% (inactive) in [11]. In addition, the Potency result in experiment [13], in experiment [7] and in experiment [8] was “inactive” in each case. Besides, the activity, negative = inhibition in [4] was 9.42% (inactive). Moreover, the max response in experiment [11] (setting [17]) stood at 22.2%; in [11] (setting [18]), 24.8%.
Consider `O=c1cnc2cnc(N3CCOCC3)nc2n1C[C@H]1CCCO1`, for which the Potency is > 11.4 µM (inactive) in [1], 10 µM (active) in experiment [13], > 9.22 µM (inactive) in experiment [5] and > 46 µM (inactive) in [6]. Besides, the activity change, negative = inhibition in [2] was 2.78% (inactive); in experiment [11], 5.43% (inactive). The activity, negative = inhibition in [4] is -3.88% (inactive). Moreover, the Potency entry in [7], in experiment [8] and in experiment [14] was “inactive” each time. Further, in experiment [15], the activation was 9.58% (inactive). Also, the max response in [11] (setting [17]) worked out at 13.3%; in experiment [11] (setting [18]), 22.5%.
As for `CN(C)C(=O)c1ccc(-c2nc(N(C)C)c3ccccc3n2)cc1`, the Potency in experiment [1] is > 11.4 µM (inactive); in experiment [13], 10 µM (active); in [5], > 46 µM (inactive); in experiment [6], > 46 µM (inactive). Besides, the activity change, negative = inhibition in experiment [2] was -11.7% (inactive); in experiment [11] it was 8.51% (inactive). For the same compound, the activity, negative = inhibition in experiment [4] was 2.64% (inactive). The Potency result in [7], in experiment [8], in experiment [14], in experiment [16], in experiment [9] and in experiment [12] was “inactive” in each case. The result in [10] was inactive. The max response turned out to be 8.15% in [11] (setting [17]) and 13.9% in experiment [11] (setting [18]).
